# Measurements published in the supplement of paper PMC6555819.
# Experiments:
# Assay in all cases: PBM binding z-score (relative to random genomic background probes); higher = stronger binding; sequences stand for … in GC…GCGATTGACAGCGTAGAATGAAGG
# [1] = tested on: FXR:RXRa (NR concentration 270 nM, RXRa partner concentration 90 nM)
# Procedure, shortened: (§1)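 Binding z-scores take random background probes as their reference. They come from custom Agilent 4×180K protein-binding microarrays incubated 1 h with ligand-free nuclear receptor dimers, with antibodies against each partner (one per run) detecting binding. Scanned fluorescence was regression-normalized.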
# [2] = tested on: LXRa:RXRa (NR concentration 270 nM, RXRa partner concentration 90 nM)
# Procedure, shortened: as §1
# [3] = tested on: LXRa homodimer (NR concentration 270 nM)
# Procedure, shortened: as §1
# [4] = tested on: LXRb:RXRa (NR concentration 270 nM, RXRa partner concentration 90 nM)
# Procedure, shortened: as §1
# [5] = tested on: LXRb homodimer (NR concentration 270 nM)
# Procedure, shortened: as §1
# [6] = tested on: PPARa:RXRa (NR concentration 270 nM, RXRa partner concentration 90 nM)
# Procedure, shortened: as §1
# [7] = tested on: PPARg:RXRa (NR concentration 180 nM, RXRa partner concentration 90 nM)
# Procedure, shortened: as §1
# [8] = tested on: PPARg:RXRa 270nM:90nM, anti-RXR (NR concentration 270 nM, RXRa partner concentration 90 nM)
# Procedure, shortened: as §1
# [9] = tested on: PPARg:RXRa 30nM:10nM, anti-RXR (NR concentration 30 nM, RXRa partner concentration 10 nM)
# Procedure, shortened: as §1
# [10] = tested on: PPARg:RXRa 90nM:30nM, anti-RXR (NR concentration 90 nM, RXRa partner concentration 30 nM)
# Procedure, shortened: as §1
Sequence,PBM binding z-score [1],PBM binding z-score [2],PBM binding z-score [3],PBM binding z-score [4],PBM binding z-score [5],PBM binding z-score [6],PBM binding z-score [7],PBM binding z-score [8],PBM binding z-score [9],PBM binding z-score [10]
TTACCAAGGTGAAAGGTCGTTGACGCACGCCTTG,4.03,3.4,0.245,2.91,-0.135,5.49,8.84,8.07,6.9,8.64
ACTCGGAGGACAAAAGTCAGAGCTACGCCAGTGA,-0.293,-0.245,-0.424,-0.518,-0.302,0.347,1.41,2.68,0.796,2.08
GATACAGGGTCAAGGCCAGTGTACGCGTATTGAT,6.59,4.26,-0.145,3.52,-0.211,5.6,5.69,5.76,2.44,4.1
TCGAGTAGGTTACCAATGGGGCATTCAACTTTCT,0.374,1.64,-0.293,1.55,0.172,1.67,0.652,1.67,1.26,1.67
ATCTTTAGGTAAAAGTTCAGTGAATCCCGAGGAT,0.829,1.33,1.14,0.973,1.01,4.03,6.36,7.35,6.09,7.91
TAGCCTAGGTCATTGGGCCAGTCTAGTACGCATC,3.99,3.21,0.181,1.78,0.0728,3.41,3.3,3.25,0.536,2.3
TTACCAAGGTGAAAGGTGGTTGATGCACGCCTTG,0.879,0.449,-0.508,0.171,-0.366,2.81,4.38,5.35,3.06,4.85
TCTAGCAGGCCAGAGGGCCACTCAAGAGGTACGG,-0.266,-0.338,-0.799,-0.58,-1.64,0.104,0.795,1.97,1.77,1.71
TCATATAGGTAATACAGGTGAACGTCGGCATCTA,0.964,1.09,0.498,1.15,0.51,1.98,1.72,2.78,4.08,3.27
CCTAGCAGGCCAGAGTCACTCAAGCATTTCGCTT,-0.525,-0.329,-0.444,-0.519,-1.47,-0.299,-0.117,-0.25,-0.904,-0.753
CGTCAAAGTTCAACTAAGGTAACCTAAAGCACGC,7.07,6.1,4.45,4.4,2.21,5.35,5.27,5.95,2.33,4.85
ATCTCTAGGTAAAGTTCAGTCAAAGATCGATAGA,1.73,3.21,2.37,1.64,0.899,2.44,3.53,4.45,2.64,4.1
ACAGACAGGTGAGTGAAGGTAACTAAGCTGGACG,0.105,-0.0477,-0.437,-0.48,-0.463,0.107,0.457,-0.0366,-0.0843,-0.406
TCAGACTGGTGAAGGTAACTCAGGTACGCAGTCG,-0.62,0.98,-0.387,0.192,-1.07,0.467,0.185,1.29,2.82,1.98
CCGACTGGGGCAAAGGTTATCATACTCAGTACGA,1.81,1.66,0.176,1.87,-1.04,5.54,10.5,9.03,8.6,9.34
TAGCCTAGGTCAGTGGGCCAGTATAGTACGCATC,0.672,0.503,-0.786,0.274,-0.999,2.11,2.47,2.57,0.337,1.47
TGAGTGAGGTTAAAGATCAGGGAACGTGGCGTCG,2.78,2.38,-0.367,1.88,1.13,4.05,3.48,4.58,2.61,3.92
CCTTACGGGTCAAGGTTATTGCACGGGTGGTACG,5.1,3.67,0.262,2.96,0.000433,4.77,4.52,4.63,2.03,3.46
CCTTATGGGTCAAGGTTATAGCACGGGTGGTACG,4.02,2.78,0.0856,2.3,-0.169,4.23,5.35,5.19,2.54,4.72
ACTAGCAGGCCAAGTTCGGGTCACTCAAACAAAG,1.11,1.28,0.378,1.79,-0.339,2.45,0.431,0.794,-0.79,0.197
GCGACTGGGGCTAAGCAGGTTACCATAAGGTTGG,-0.407,-0.415,-0.836,-0.00625,-0.83,0.342,0.147,-0.288,-0.707,-0.68
ACGAGTTGGTCAGCTGAGGTCACACACAATTCGG,3.59,3.08,1.81,3.17,-0.229,3.6,1.64,2.17,0.283,1.3
ATCTCTAGGTAACCGAGTTCAGTGAATGCCGAAC,0.422,0.883,1.08,0.706,0.377,1.44,0.672,1.1,-0.103,0.724
CGTCCAAGGCCAGCAGGTCAGTGAAAGCGACGTG,0.378,0.0811,-0.472,-0.00321,-1.05,0.83,-0.215,-0.182,-0.911,-0.203
TCTATTAATTGATTAGGGCAACCGAAACAGCGGA,0.209,0.405,1.09,0.283,0.631,0.559,0.157,1.87,3.6,2.5

Sequence,PBM binding z-score [1],PBM binding z-score [2],PBM binding z-score [3],PBM binding z-score [4],PBM binding z-score [5],PBM binding z-score [6],PBM binding z-score [7],PBM binding z-score [8],PBM binding z-score [9],PBM binding z-score [10]
CAAACTAGGTCAAGAGGTCGAAGTCCGCTTCCCG,5.04,4.11,1.22,2.77,0.502,5.23,8.83,7.41,5.95,7.63
TAGTCTAGGTCATGCGGGCCAGTATAGTGTCGGC,4.02,3.48,1.36,1.76,1.87,3.92,4.97,4.56,1.78,3.81
TTACCAAGGTGAAAGGGCGTTGATGCACGCCTTG,1.12,0.702,-0.488,0.742,-0.657,3.48,5.55,5.63,4.32,5.82
TCTCGTAGGACACGAAAGGTCAGAGCTCGACATC,3.08,3.85,2.58,3.39,0.134,3.58,1.24,2.98,2.7,2.81
CGTCCAAGGTCAGAGAGGTCAGTGGATGCCGAGT,6.14,5.17,3.43,4.38,0.285,4.94,3.46,4.26,1.09,2.58
CCTAGTTGGTCAAGGACACACACGCTATAGGTAC,0.477,0.154,0.309,0.44,0.532,0.0552,1.12,0.49,0.287,0.489
ACTAGCAGGCCAAGTTTGGGTCAGTCAAACAAAG,0.028,-0.244,-0.318,-0.0247,-0.904,0.619,-0.396,-0.173,-0.835,-0.45
AACACAGGGTCATCGTAGGCCAGAGTACGCACAG,7.22,6.21,1.53,4.44,0.922,5.84,5.85,5.7,1.96,4.21
GCTATTAGTTGAAAGGGCAACCGAATGATTCTCG,0.555,0.733,0.435,0.971,0.134,2.33,2.9,4.29,2.39,4.05
TGAATGTGGTTATAAGATCAGGGAACGTTGCAAA,0.123,0.222,0.268,0.397,0.612,0.12,0.237,0.617,0.803,1.15
CCTAGTCGGTCAGGAGGTCACACACCGGATATGA,3.96,4,2.81,3.49,0.605,4.55,4.89,5.09,3.26,4.26
TCTAGTTGGTCACGGAGGTTACACACGACGGGTA,1.01,1.19,0.54,1.12,0.211,1.96,1.7,2.35,3.22,2.73
CCAGATAGGTGAAAGGTAACTCAGTCTGGTACGC,0.688,0.694,0.0245,1.14,-0.143,4.2,7.95,7.54,7.57,7.93
ATATGTAGGTTAAGGGACATTCAGGTTGGTTCGC,0.93,1.06,0.514,0.945,0.703,3.79,6.5,6.51,4.44,6.65
CCTCACGGGTCACGAGGTTATAGCACGACGAGCG,6.54,4.19,0.232,3.64,-0.109,5.59,6.23,5.68,2.34,4.25
GCGACTGGGGCATCAGCAGGTTATCATAACTTAA,-0.342,-0.258,-0.199,0.87,-0.615,1.38,0.968,0.916,-0.378,0.369
ACTCGGAGGACAAAGGTCAGAGCCACGCCAGTGA,4.39,4.56,1.53,3.52,0.161,5.36,8.4,7.54,6.19,8.08
CCGACTGGGGCAAAGGTTACCGTACTCAGTACGA,1.69,1.59,-0.472,1.95,-1.15,5.78,10.6,9.35,9.56,9.91
TAGGCTAGGTCATGGGCCAGTATACCACGCGAAC,4.91,3.13,0.324,2.18,-0.308,4.03,4.36,4.24,1.3,3.18
CCGACTGGGACAAGGTTACCATAACGCACAGCCA,0.29,0.604,-0.141,0.507,-0.706,1.49,1.92,2.18,0.494,1.59
TGTCAAAGTTCAAAGGGAACGTAAGTATCCACAC,7.11,6.18,3.96,4.16,1.68,5.06,8.1,7.17,5.31,7.11
GGAACGAGCGCAAGTTGATAGCAGAGTTTGATGG,-0.654,-0.851,-0.781,-1.08,-1.48,-0.641,0.166,-0.948,-0.778,-0.888
CTACCTAGGTGAACAAGGTCGTTGATTACTATTC,0.921,0.98,0.31,1.61,-0.219,2.31,1.31,1.36,-0.0446,0.717
ATCTCTAGGTAACCAAGTTCAGTGAGTGCCGAAC,0.417,0.863,0.949,0.855,0.746,1.04,0.34,0.67,-0.0594,0.338
